The entries come from a sample that favours hits as a whole.
Pf Dd2 growth: blocks in vitro growth of P. falciparum Dd2 | P. falciparum Dd2 growth, SYBR Green, 72 h | Potency, µM (top dose mostly 28.9 µM), without a hit: at the highest dose activity, negative = inhibition, hits mostly inhibitors | 120,000 compounds, 4.3% hits | AID 1347417; active means well fitted inhibition curve with a large enough effect;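 further: plate controls were DMSO vehicle for no effect and reference drug for full effect; nearly all actives have a fitted effect of over 65% in size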
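Readout: SYBR Green fluorescence, 485 nm excitation, 535 nm emission, after ~16 h lysis at 37C. Before that, Dd2-infected red cells (2.5% hematocrit) grew 72 h with compound, 29 uM top final concentration.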
* marks the source's active call; other numbers are inactive results; i = inactive; [ ] = another dose, or the depositor's remark. Potency means the concentration at half of the fitted maximal effect.

SMILES	Pf Dd2 growth
O=C1N[C@H](CC(=O)N2CCn3c(nnc3C(F)(F)F)C2)C(=O)Nc2ccccc21	1%
COc1ccc(CN2CCc3nc(N4CCOCC4)[nH]c(=O)c3CC2)c(OC)c1OC	i[5.79 µM]
COCCn1ncc(N2CCCC(CC(=O)NCC3CC3)C2)cc1=O (stereo not given)	25%
N#Cc1ccccc1OCC1CN(Cc2cccc(C(F)(F)F)c2)C(=O)c2c(ccnc2-c2ccc(OCC(=O)O)cc2)O1 (stereo not given)	i
O=C(NCC1Cn2cccc2C(=O)N1Cc1ccccc1)NC1CCCC1 (stereo not given)	-14%
CC12CN3CC(C)(CN(C1)C3c1ccc(OCc3ccccc3)cc1)C2=O (stereo not given)	23%
COc1ccc(Cl)cc1-n1c(/C=C/c2cccc3ccccc23)nc2ccccc2c1=O	9%
COc1ccc(-c2c(C)c3ccc(O)c(CN4CCCCC4C)c3oc2=O)cc1OC (stereo not given)	11µM*
O=C(Cn1cccc1-c1nc(-c2ccc3c(c2)OCO3)no1)Nc1cc(F)cc(F)c1	5µM*
Cc1noc(C)c1CC(=O)NCCc1noc(-c2ccccc2)n1	-7%
COCC(=O)N1CCCN(c2cc(C3CC(O)C3)ncn2)CC1 (stereo not given)	-3%
COC(=O)C1=C(C)N(Cc2ccccc2F)C(=O)CC1c1ccccc1Cl (stereo not given)	i
COc1cccc(C(=O)N2CCc3nc(-c4ccc(Cl)cc4)nc(-c4ccccc4)c3C2)c1	-10%
COc1nc2c(cc1CNC(=O)C1CC(=O)N(C)C1)C(=O)N(C1CCCC1)C2 (stereo not given)	6%
CCOC(=O)c1ccc2c(c1)[C@@H]1C=CC[C@@H]1[C@H](c1cccc(OC)c1OC)N2	0.45µM*
O=C(NCc1ccc2c(c1)CCN2C(=O)c1ccc(F)cc1)c1ccc(Br)o1	11µM*
CN(C)C(=O)c1nc(-c2ccc(Cl)cc2Cl)c2ccccn12	-4%
COc1cccc(CN2Cc3cc(NC(=O)c4ccc([N+](=O)[O-])cc4)ccc3OCC2=O)c1OC	-6%
CCCCn1cc(S(=O)(=O)c2ccc(OC)cc2)c(=O)c2cc(F)c(F)cc21	1%
Cn1nc(C2CCNC2)c2c(C(=O)N3CCOCC3)cc(C3CC3)nc21 (stereo not given)	19%
COc1ccc(CNC(=O)Cn2ccn3nc(-c4ccc(F)cc4)c(CO)c3c2=O)cc1OC	i
COc1cccc(NC(=O)CSc2nc3c([nH]c4ccccc43)c(=O)n2-c2ccccc2)c1	5.6µM*
O=C(Nc1cccc(-c2nc3cc(Cl)ccc3o2)c1)c1cc([N+](=O)[O-])ccc1N1CCOCC1	i
Cn1cc(S(=O)(=O)c2ccccc2)c(=O)c2cc(F)c(N3CCCCC3)cc21	1%
CCCNC(=O)NCC1c2cc(OC)c(OC)cc2CCN1C(=O)NCC (stereo not given)	-18%
SMILES	Pf Dd2 growth
COc1ccc(OC2CN(CCC(C)C)C2)cc1	-20%[44.1 µM]
O=C(CCc1ccc2c(c1)CCO2)Nc1ccc2c(c1)C(=O)N1CCC[C@H]1C(=O)N2	-14%
c1ccc(OCc2noc(-c3ccc(NC4CCSC4)nc3)n2)cc1 (stereo not given)	10µM*
O=C(CCC[C@@H]1[C@H]2CCCN3CCC[C@@H](CN1C(=O)c1ccccc1)[C@@H]23)N1CCCCC1	-4%
O=C(CCc1nnn2c1CN(C(=O)c1ccc(F)cc1)CC2)NC1CC1	-11%
CN1c2cc(C(=O)N3CCN(c4ccc(F)cc4)CC3)ccc2C(=O)N2CCCCCC21 (stereo not given)	i
COc1cc(OC)cc(C(=O)N2CCC(n3cc(-c4nc(C)no4)nn3)C2)c1 (stereo not given)	i
CCOC(=O)c1c(C)[nH]c(CCC(=O)NCCCN2CCN(c3ccc(F)cc3)CC2)c1C	-17%
C#CCNC(=O)c1nc(-c2ccsc2)c2cnccn12	-11%[44.1 µM]
COC(=O)CNC(=O)NCCc1ncc(C)n1C1CCCC1	3%
C[S+](=O)([O-])N1CC2(CCN(Cc3ccc(Cl)cc3)CC2)Cc2ccccc21	-29%
O=C(NCC1CCN(c2cc(-c3ccccc3)[nH]n2)CC1)c1ccc[nH]c1=O	-28%
C[C@@H]1CN(C(=O)c2cccc(C#N)c2)C[C@]1(C)O	-4%
Cc1ccc(NC(=O)N2CCC(CCNC(=O)C3CC3)CC2)cc1	i
CC(C)NC(=O)C[C@@H]1O[C@H](CNC[C@H]2O[C@@H](CC(=O)NC(C)C)[C@H](O)[C@@H]2O)[C@@H](O)[C@H]1O	34%
COC(=O)C1=C(C)N=C2SC=C(CC(=O)NCC3CCCO3)N2C1c1ccccc1C (stereo not given)	-16%
O=C(NCCc1ccccc1)c1ccc(CSc2nc3ccncc3n2Cc2ccc(F)cc2)cc1	7.1µM*
Cc1nc(C2CC(O)C2)cc(N2CC(N3CCOCC3)C2)n1 (stereo not given)	-13%
Cc1cc(C(=O)N2CCCC(c3nc(-c4cccnc4)no3)CCNC(=O)CC2)n(C)n1 (stereo not given)	3%
COC1C(=O)N(C2CCN(C(=O)c3cnc(C)cn3)CC2)C12CCOCC2 (stereo not given)	8%
CC(C)(C)CCN1CCCC(COc2ccccc2C(=O)N2CCCC2)C1 (stereo not given)	i
CCc1nnc(SCc2nc(-c3ccc(OC)c(OC)c3)oc2C)c2cc3sc(C)cc3n12	39%
CN(C)C[C@@H]1CN(C)C[C@H]1NS(=O)(=O)c1ccc2c(c1)CCCC2	3.2µM*
O=C(CCS(=O)(=O)c1ccccc1)N[C@H]1[C@@H]2CCO[C@@H]2[C@@H]1C1CCCC1	-5%
Fc1ccc(CCC2CCCN(Cc3nccs3)C2)cc1F (stereo not given)	i
SMILES	Pf Dd2 growth
CN1C(=O)C2(CCN(C(=O)c3cc4c(s3)CCCC4)CC2)c2ccccc21	-6%
COCCN1C(=O)[C@H]2CN(Cc3ccc(C)c(C)c3)C[C@H]2C1=O	28%
NC(=O)[C@@H]1C[C@H](Oc2cccnc2)CN1S(=O)(=O)Cc1ccccc1F	-4%
CCN(C(=O)c1nn(-c2ccc(OC)c(Cl)c2)c(=O)c2c1c1ccccc1n2C)c1cc(OC)ccc1OC	7.9µM*
O=c1ncn(CC2CC2)c2ccc(-c3ccc(F)cc3F)nc12	i
CN(Cc1cccnc1)c1nc2c(c(=O)[nH]1)CCN(Cc1ccc(F)cc1Cl)CC2	2.8µM*
O=C(Nc1ccc2c(N3CCOCC3)ncnc2c1)c1ccc(F)c(Cl)c1	2.5µM*
O=C(c1ccncc1)N1CCC(n2c(=O)[nH]c3ccccc32)CC1	9%[44.1 µM]
Cc1ccc(-c2nnc(C3CN(C(=O)c4n[nH]c5ccccc45)CC34CCOCC4)o2)cc1 (stereo not given)	8.9µM*
Cc1cc2cc(-c3c(C)noc3C)nc(N3CCN(C)C(=O)C3)c2o1	i
